Results on eight compounds are retold here after PubChem BioAssay (NCI).

SMILES strings stand for the structures. About 83,000 compounds went through this panel and 20% of them were active in at least one assay; those are over-represented in the sample as a whole.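 In brief: 96-well plates, 48 h treatment, single concentration, percent growth endpoint.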 Values without a mark were called inactive. The source made the active and inactive calls. Rule for the calls: active = growth percent below 10; inactive = the rest.

Some test systems named below: SK-MEL-2 melanoma; EKVX NSCLC; SN12C renal; UO-31 renal; TK-10 renal; ACHN renal; CAKI-1 renal; A498 renal; CCRF-CEM leukemia; MOLT-4 leukemia; SR leukemia; RPMI-8226 leukemia; OVCAR-8 ovarian; OVCAR-5 ovarian; OVCAR-4 ovarian; SK-OV-3 ovarian; IGROV1 ovarian; OVCAR-3 ovarian; HS 578T breast; NCI/ADR-RES ovarian.
Common to all, as to assay: NCI-60 one-dose screen, 48 h (100 = growth as untreated, 0 = no growth, -100 = all killed)
What all share (details): 10 µM unless noted

On to `COc1sc(/C=N/NC(=O)c2[nH]c3ccc(Br)cc3c2-c2ccccc2)cc1Cl`, for which the growth with SK-MEL-2 melanoma is -9.93% (active); in the test on EKVX NSCLC it was -12.3% (active); in the test on SN12C renal, -26.6% (active); in the test with UO-31 renal it was -5.09% (active); with TK-10 renal it was 9.67% (active); in the test with ACHN renal, -67.9% (active). The growth in the test with CAKI-1 renal was -46.4% (active); in the test with A498 renal, 9.37% (active); in the test with CCRF-CEM leukemia, 9.12% (active); in the test with MOLT-4 leukemia, -3.08% (active); in the test with SR leukemia, 11.1%; with RPMI-8226 leukemia it was 12.7%. In addition, the growth in the test on OVCAR-8 ovarian was -30.4% (active); with OVCAR-5 ovarian, -29.3% (active); in the test on OVCAR-4 ovarian it was 29.9%; in the test with SK-OV-3 ovarian, 12.1%; in the test on IGROV1 ovarian, -41.1% (active); in the test with OVCAR-3 ovarian, 4.74% (active). Moreover, the growth in the test with HS 578T breast was 7.66% (active); in the test on NCI/ADR-RES ovarian, -48.7% (active).
For `Cc1ccc(Nc2nnc(-c3c[nH]c4ccccc34)o2)c(C)c1`, the growth in the test on SK-MEL-2 melanoma was 31.4%; in the test with EKVX NSCLC, 21.9%; in the test on SN12C renal, 18%; in the test with UO-31 renal it was 26.4%; with TK-10 renal, 45.8%; with ACHN renal, 34.3%. Besides, the growth with CAKI-1 renal is 33.5%; in the test on A498 renal, 112%; in the test on CCRF-CEM leukemia, -0.0547% (active); in the test with MOLT-4 leukemia, 0.191% (active); in the test on SR leukemia it was 6.21% (active); in the test on RPMI-8226 leukemia it was -7.61% (active). In addition, the growth was -12.1% (active) in the test with OVCAR-8 ovarian; 16.3% with OVCAR-5 ovarian; 71.9% in the test on OVCAR-4 ovarian; 16.2% in the test with SK-OV-3 ovarian; 12.2% in the test with IGROV1 ovarian; 12.3% in the test on OVCAR-3 ovarian. The growth with HS 578T breast is 30.9%; in the test on NCI/ADR-RES ovarian it was -29.2% (active).
With `O=C1/C(=C/C=C/c2ccco2)SC(=S)N1CC(=S)C1C=CS(=O)(=O)C1` (stereo not given), the growth with SK-MEL-2 melanoma was 88.1%; with EKVX NSCLC, 94%; in the test with SN12C renal, 81.2%; in the test on UO-31 renal, 84.1%; with TK-10 renal it was 126%; in the test with ACHN renal, 100%. In addition, the growth with CAKI-1 renal is 107%; in the test on A498 renal it was 141%; in the test on CCRF-CEM leukemia, 45.9%; with MOLT-4 leukemia, 68.8%; with SR leukemia it was 39%; in the test on RPMI-8226 leukemia it was 63.9%. Besides, the growth is 97.1% in the test on OVCAR-8 ovarian; 100% in the test on OVCAR-5 ovarian; 96.1% in the test with OVCAR-4 ovarian; 105% in the test with SK-OV-3 ovarian; 92.7% in the test with IGROV1 ovarian; 65.9% in the test with OVCAR-3 ovarian. Also, the growth was 109% in the test with HS 578T breast and 95.8% in the test on NCI/ADR-RES ovarian.
In the case of `COc1ccc(-c2cc(C(=O)OCc3ccc(Br)cc3)nn2-c2ccc(S(C)(=O)=O)cc2)cc1OC`, the growth in the test with SK-MEL-2 melanoma is 95%; in the test with EKVX NSCLC, 76.1%; with SN12C renal, 78.3%; in the test on UO-31 renal it was 42.4%; in the test with TK-10 renal, 75.5%; with ACHN renal it was 85.1%. Also, the growth in the test with CAKI-1 renal is 83.5%; with A498 renal it was 70.3%; in the test on CCRF-CEM leukemia, 84.2%; in the test on MOLT-4 leukemia, 64.5%; with SR leukemia it was 62.8%; with RPMI-8226 leukemia, 52.8%. Besides, the growth in the test on OVCAR-8 ovarian was 87.3%; in the test on OVCAR-5 ovarian, 97.8%; in the test on OVCAR-4 ovarian it was 73.3%; in the test with SK-OV-3 ovarian it was 83.7%; with IGROV1 ovarian it was 95.6%; with OVCAR-3 ovarian, 80.3%. The growth with HS 578T breast was 65.4%; in the test on NCI/ADR-RES ovarian it was 78.3%.
In the case of `CCN1C(=O)N(CC)C2NNC(Sc3c(C(=O)O)c4ccccc4n(CCC(C)C)c3=O)=NC21` (stereo not given), the growth in the test with SK-MEL-2 melanoma was 22.3%; in the test with EKVX NSCLC, 20.8%; in the test with SN12C renal it was 16.3%; in the test on UO-31 renal, 28.1%; in the test on TK-10 renal, 62.1%; in the test on ACHN renal, 24%. Further, the growth with CAKI-1 renal was 38.9%; in the test on A498 renal, 76.4%; with CCRF-CEM leukemia it was 7.16% (active); with MOLT-4 leukemia it was 3.81% (active); with SR leukemia, 6.32% (active); with RPMI-8226 leukemia, 10.3%. The growth is 5.92% (active) with OVCAR-8 ovarian; 21.4% in the test on OVCAR-5 ovarian; 46.5% with OVCAR-4 ovarian; 35.8% in the test on SK-OV-3 ovarian; 17.3% in the test on IGROV1 ovarian; -25.4% (active) with OVCAR-3 ovarian. Further, the growth is -14.6% (active) in the test with HS 578T breast and -35.4% (active) with NCI/ADR-RES ovarian.
Consider `CNc1nc2ccccc2n2c(-c3ccc(O)c(O)c3)cnc12`, for which the growth was 3.66% (active) in the test with SK-MEL-2 melanoma; 16.3% in the test with EKVX NSCLC; 4.03% (active) in the test on SN12C renal; 1.12% (active) in the test on UO-31 renal; 62.8% in the test with TK-10 renal; 6.64% (active) in the test with ACHN renal. The growth in the test with CAKI-1 renal is 3.52% (active); with A498 renal, 92.4%; in the test on CCRF-CEM leukemia, 14.9%; with MOLT-4 leukemia, 11%; in the test with SR leukemia, 6.32% (active); in the test with RPMI-8226 leukemia, 9.2% (active). Also, the growth in the test on OVCAR-8 ovarian is 11.9%; in the test on OVCAR-5 ovarian, 14.9%; in the test with OVCAR-4 ovarian, 34.7%; with SK-OV-3 ovarian it was 16.5%; with IGROV1 ovarian it was 7.31% (active); in the test with OVCAR-3 ovarian it was -5.33% (active). Besides, the growth in the test on HS 578T breast is 1.79% (active); in the test on NCI/ADR-RES ovarian, 6.86% (active).
For `NCCCCn1c(SCCc2c[nH]c3ccccc23)nnc1-c1ccc2ccccc2n1`, the growth was -73.5% (active) in the test on SK-MEL-2 melanoma; -0.327% (active) in the test on EKVX NSCLC; -14.8% (active) in the test on SN12C renal; 26.4% in the test on UO-31 renal; -7.11% (active) in the test with TK-10 renal; -55.1% (active) in the test with ACHN renal. Besides, the growth with CAKI-1 renal was -9.25% (active); with A498 renal it was 98.5%; with CCRF-CEM leukemia, -23.3% (active); with MOLT-4 leukemia, -35.4% (active); in the test on SR leukemia, -19.7% (active); with RPMI-8226 leukemia it was -50.3% (active). The growth in the test on OVCAR-8 ovarian is -9.11% (active); in the test with OVCAR-5 ovarian, 26%; in the test with OVCAR-4 ovarian, -11.1% (active); in the test on SK-OV-3 ovarian, 22.3%; in the test on IGROV1 ovarian, 3.95% (active); with OVCAR-3 ovarian, 10.4%. For the same compound, the growth was -25.4% (active) in the test with HS 578T breast and 62.3% in the test with NCI/ADR-RES ovarian.
On to `O=C1Nc2cc(-c3ccc(NS(=O)(=O)c4ccc([N+](=O)[O-])cc4)cc3)ccc2/C1=C/c1ccc[nH]1`, for which the growth in the test on SK-MEL-2 melanoma is 13.9%; in the test on EKVX NSCLC, 3.18% (active); in the test on SN12C renal, -17.7% (active); in the test on UO-31 renal it was 34.9%; in the test on TK-10 renal it was -2.87% (active); in the test with ACHN renal, -62.5% (active). Moreover, the growth was -17.4% (active) in the test on CAKI-1 renal; -33.6% (active) in the test on A498 renal; 27.5% in the test with CCRF-CEM leukemia; 15.8% in the test on MOLT-4 leukemia; 12.9% in the test with SR leukemia; 13.5% in the test on RPMI-8226 leukemia. Further, the growth with OVCAR-8 ovarian was 7.53% (active); with OVCAR-5 ovarian, 27.5%; in the test on OVCAR-4 ovarian it was 6.68% (active); in the test with SK-OV-3 ovarian, -16.9% (active); with IGROV1 ovarian, 39.2%; in the test on OVCAR-3 ovarian, -29.4% (active). In addition, the growth was 41.6% in the test on HS 578T breast and 24.4% in the test with NCI/ADR-RES ovarian.
